# In PubChem BioAssay AID651956 (Broad Institute, 2012):
# Results with a measured potency or affinity are listed apart. Inconclusive results are not listed. A number with no mark means an inactive call.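 How the source made its calls: active means in every test run, a fitted half-maximal concentration for signal decrease at or below twice the highest tested concentration; inconclusive means runs disagree, flat 30 to 70% decrease, or poor fit; inactive means the rest.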
# Experiment: activation of miR-122 Renilla sensor silencing – cell-based, Huh7 psiCHECK-miR122, Renilla luciferase, cherry-picked, dose response (AID 651956);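 further: 0% = median neutral control wells and -100% = median positive control wells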
# Conditions: Huh7 psiCHECK-miR122 Renilla luciferase reporter, 48 h; series mostly up to 35 µM; activity change, negative = signal decrease: at the top concentration
row,Structure (SMILES),"activity change, negative = signal decrease"
1,CNC[C@H]1Oc2cc(C#CC3CCCCC3)ccc2S(=O)(=O)N([C@H](C)CO)C[C@@H]1C,-132%
2,C/C=C/c1ccc([C@H]2[C@@H](CO)N[C@@H]2CN(C(=O)c2ccccc2F)C(C)C)cc1,179%
3,C[C@@H]1CN([C@H](C)CO)S(=O)(=O)c2ccc(C3=CCCC3)cc2O[C@@H]1CN(C)C(=O)c1ccc(F)cc1,-60.6%
4,O=C(COc1ccccc1F)N1CCc2ccccc2C1,42.4%
5,CN1C(=O)c2cc(NC(=O)Cc3ccccc3)ccc2OC[C@H]2O[C@@H](CC(=O)NC3CCC3)CC[C@H]21,-7.88%
6,O=C(Oc1c(CN2CCOCC2)cc(Cl)c2cccnc12)c1ccc(F)cc1,18.7%
7,CCCNC(=O)Nc1ccc2c(c1)OC[C@H](C)N(CCC)C[C@H](C)[C@H](OC)CN(C)C2=O,70%
8,CCC(=O)Nc1ccc2c(c1)C(=O)N(C)[C@@H]1CC[C@H](CC(=O)NCCN3CCCCC3)O[C@H]1CO2,-46.3%
9,COc1cccc(C(=O)N2C[C@H]3[C@@H](c4ccccc42)[C@H](CO)N3C(C)=O)c1,40.8%
10,C[C@H](CO)N1C[C@H](C)[C@H](CN(C)Cc2ccccc2)Oc2cc(/C=C/c3ccccc3)ccc2S1(=O)=O,-55.6%
11,CN1C(=O)c2cc(NC(=O)c3ccc4c(c3)OCO4)ccc2OC[C@H]2O[C@@H](CC(=O)O)CC[C@@H]21,-34%
12,Cc1[nH]c(=O)c(C#N)cc1-c1ccccc1,-28.5%
13,O=C(Nc1ncc(Cc2cccc(C(F)(F)F)c2)s1)c1ccc(-c2cccc([N+](=O)[O-])c2)o1,-14.5%
14,CCCC(=O)Nc1ccc2c(c1)C(=O)N(C)[C@H]1CC[C@H](CC(=O)NCCN3CCCCC3)O[C@@H]1CO2,-37.7%
15,CNC(=O)C[C@H]1CC[C@@H]2[C@H](COc3ccc(NC(=O)Nc4cccc(F)c4)cc3C(=O)N2C)O1,14.6%
16,Cc1cccc(NC(=O)Nc2ccc3c(c2)C(=O)N(C)[C@H]2CC[C@H](CC(=O)O)O[C@H]2CO3)c1,-12.9%
17,COC(=O)C[C@@H]1CC[C@H]2[C@@H](COc3ccc(NC(=O)c4ccc(C(F)(F)F)cc4)cc3C(=O)N2C)O1,85.2%
18,Cc1cc(C)c2c(c1)/C(=C/C(=O)c1ccc(Br)s1)C(=O)N2,120%

row,Structure (SMILES),"activity change, negative = signal decrease"
1,C[C@H](NC(=O)C[C@@H]1CC[C@H]2[C@H](COc3ccc(NS(=O)(=O)c4ccc(Cl)cc4)cc3C(=O)N2C)O1)c1ccccc1,70.4%
2,CN1C(=O)c2cc(NC(=O)C3CC3)ccc2OC[C@@H]2O[C@H](CC(=O)NC3CCC3)CC[C@H]21,-26.3% [at 30 µM]
3,Oc1ccc(/C=N/Nc2nccnc2Cl)c(O)c1,-20.7%
4,COc1ccc(C(C#N)Nc2ccc(C)cc2)cc1 (stereo unspecified),-33.2%
5,CC(C)Oc1ccc(CNCCC2(C(C)C)CCOC(C)(C)C2)cc1 (stereo unspecified),186%
6,COc1cc(NC(=O)c2c(F)c(F)c(F)c(F)c2F)c(OC)cc1Cl,-102%
7,COC(=O)C[C@H]1CC[C@@H]2[C@@H](COc3ccc(NC(=O)c4ccc(F)c(F)c4)cc3C(=O)N2C)O1,-37.6%
8,Cc1cnc(NC(=O)c2cc3c(C)nn(-c4ccccc4)c3s2)s1,-11.8%
9,CC(=O)N(C[C@@H]1N[C@@H](CO)[C@H]1c1ccc(-c2ccccc2)cc1)C(C)C,50.3%
10,C[C@@H]1CN([C@H](C)CO)S(=O)(=O)c2ccc(C3=CCCCC3)cc2O[C@@H]1CN(C)C(=O)Nc1ccc2c(c1)OCO2,-88.8%
11,COCC(=O)Nc1ccc2c(c1)C(=O)N(C)[C@@H]1CC[C@H](CC(=O)NCCCN(C)C)O[C@H]1CO2,-2.91%
12,CN[C@H]1C[C@H]2c3[nH]c4ccc(-c5ccc(OC)cc5)cc4c3CCN2C(=O)[C@H]1[C@H](C)O,-96.4%
13,CC(C)CC#Cc1ccc2c(c1)O[C@H](CN(C)C(=O)c1cnccn1)[C@H](C)CN([C@H](C)CO)S2(=O)=O,-63.4%
14,CN1C(=O)c2cc(NC(=O)C3CCOCC3)ccc2OC[C@H]2O[C@H](CC(=O)NCc3ccc4c(c3)OCO4)CC[C@@H]21,-23.7%
15,COCC(=O)N(C[C@H]1N[C@@H](CO)[C@@H]1c1ccc(C2=CCCC2)cc1)C(C)C,-21.5%
16,COC(=O)C[C@@H]1CC[C@H]2[C@@H](COc3ccc(NC(=O)c4ccc(F)c(F)c4)cc3C(=O)N2C)O1,134%
17,O=C(COC(=O)c1ccccc1)Nc1cc(Cl)ccc1Oc1ccccc1,-24.7%
18,CCCC(=O)Nc1ccc2c(c1)C(=O)N(C)[C@H]1CC[C@@H](CC(=O)NCCN3CCCCC3)O[C@H]1CO2,138%
